Most compounds without a hit are left out; they make up all but 1.9% or so of the library.
KLF5 inhibitor – KLF5 expression inhibitors, primary screen, DLD-1 cells, luminescence; DLD-1 KLF5 promoter-luciferase reporter; inhibition, % at 5 µM; 290,000 tested, 0.23% active; AID 1700, 2009;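 active = inhibition above a per-plate limit of that plate's mean compound inhibition plus 3 SD, cut at about 60% in these data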;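 also: higher means less KLF5 promoter-driven luciferase light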
BaF3 parental – parental Ba/F3 cell viability inhibition, counter-screen for JAK2V617F inhibitor project, murine pro-B, CellTiter-Glo luminescence. inhibition, % at 5.6 µM. AID 1486, 2009. 220,000 tested, 1.1% active. CellTiter-Glo ATP luminescence;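 active = inhibition above a per-campaign cutoff, the mean inhibition of all tested compounds plus 3 SD, cut at about 27% in these data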
IEC-6 cytotox – cytotoxicity in IEC-6 intestinal epithelial cells, primary screen, cytotoxicity control for KLF5 inhibitor project, cell-based, luminescence; 290,000 tested, 0.78% active; inhibition, % at 5 µM; IEC-6 cytotoxicity, luminescence viability; in the data active = inhibition above about 22%
APP 5UTR inh – inhibitors of APP translation via 5'UTR reporter, primary screen, APP 5'UTR luciferase, SH-SY5Y cells | SH-SY5Y APP 5'UTR-luciferase reporter, luminescence | 190,000 tested, 0.82% active | inhibition, % at 2 µM;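 active = inhibition above a set limit, derived from the sample mean plus 3 SD, cut at about 45% in these data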
Ba/F3 V617F tox – reduced viability of JAK2V617F-dependent Ba/F3 cells, primary screen, JAK2V617F inhibitor project, cell-based, Ba/F3 EpoR-JAK2V617F, luminescence; ATP luminescence; inhibition, % at 5.6 µM; 220,000 tested, 1.1% active;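 active = inhibition above the campaign mean plus 3 SD over all tested compounds, cut at about 24% in these data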;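 also: cytokine-independent growth of Ba/F3 cells driven by EpoR plus mutant JAK2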
Large screens that a line does not name were inactive.

CN1CCN(c2ccc(S(=O)(=O)N3CCCCC3)cc2NC(=O)Cc2ccc(Cl)cc2)CC1	BaF3 parental 38, Ba/F3 V617F tox 52
CCCCC(=NCCc1c(C)[nH]c2ccccc12)C1=C(O)CC(c2ccccc2)CC1=O (stereo not given)	none
O=C(CSc1ncnc2nc[nH]c12)c1ccccc1	none
O=C(O)c1ccc2noc(-c3ccccc3)c2c1	none
CN1c2cccc3cccc(c23)N(C)C1(C)C	BaF3 parental 58, Ba/F3 V617F tox 27
Cc1noc(C)c1S(=O)(=O)N1CCC(C(=O)Nc2ccccn2)CC1	BaF3 parental 40
CCCC(=O)OCCNc1cc(Sc2nc3ccccc3[nH]2)c2nonc2c1[N+](=O)[O-]	APP 5UTR inh 74
CCOC(=O)N1CCN(c2c(NCc3ccc(F)cc3)c(=O)c2=O)CC1	BaF3 parental 31.1 (no result: APP 5UTR inh)
CCCCCCCCCCOC(=O)C[N+](C)(C)C/C=C(/C)Cl	BaF3 parental 59, Ba/F3 V617F tox 67
Cc1ccc(N/C(N)=N/c2nc(C)cc(N3CCCCC3)n2)c(C)c1	BaF3 parental 66.3, Ba/F3 V617F tox 70.6
Cc1ccc(C(=O)Nc2cccc(C(=O)N3CCOCC3)c2)cc1Cl	none (no result: BaF3 parental, APP 5UTR inh, Ba/F3 V617F tox)
Cn1c(SC2=CS(=O)(=O)c3ccccc32)nc2ccccc21	BaF3 parental 65, APP 5UTR inh 72, Ba/F3 V617F tox 89
CCOc1cc(/C=C2/NC(=O)N(Cc3ccccc3F)C2=O)ccc1O	BaF3 parental 72, Ba/F3 V617F tox 95
CSc1ncccc1C(=O)N1CCCC(Nc2ccc(C)c(C)c2)C1 (stereo not given)	none (no result: BaF3 parental, APP 5UTR inh, Ba/F3 V617F tox)
COc1ccc(/C=N/NC(=O)c2ccccc2Cl)cc1CSc1nc2ccccc2s1	none
COc1ccc(C(=O)Nc2cccc(N(C)S(C)(=O)=O)c2)cc1OC	none
CCCCN(Cc1ccccc1)C(=O)C1CCCN(S(=O)(=O)c2cnc[nH]2)C1 (stereo not given)	APP 5UTR inh 48
COc1cccc(-c2csc(N3CCN(C(=S)Nc4ccc(Cl)cc4)CC3)n2)c1	BaF3 parental 38, Ba/F3 V617F tox 38
COc1cc2c(cc1O)CC[C@@H]1[C@@H]2CC[C@]2(C)[C@@H](O)CC[C@@H]12	BaF3 parental 78, IEC-6 cytotox 74, APP 5UTR inh 93, Ba/F3 V617F tox 76
COc1ccccc1CC(=O)NN1C(=O)c2ccccc2C1=O	BaF3 parental 35.0
C/C(N)=C(/C#N)C(=O)COC(=O)c1ccc(OCC2CCCO2)cc1 (stereo not given)	none (no result: BaF3 parental, APP 5UTR inh, Ba/F3 V617F tox)
Cc1cc(SCC(=O)NCCC2=CCCCC2)nc2ccccc12	none
CN1c2ccccc2N(C)C1(C)c1cccc2ccccc12	none
CCn1c(=O)cc(OCC(=O)NCc2ccco2)c2ccccc21	none
O=C(Nc1ccccc1Sc1ccccc1)C1CCCO1 (stereo not given)	APP 5UTR inh 48.7
CCCCCCCCOC(=O)C[N+](C)(C)C/C=C(/C)Cl	BaF3 parental 53, Ba/F3 V617F tox 32
COc1cccc2c1C(=O)c1c(O)c3c(c(O)c1C2=O)C[C@@](O)(C(=O)CO)C[C@@H]3O[C@H]1C[C@H](N)[C@H](O)[C@H](C)O1	BaF3 parental 101.0, IEC-6 cytotox 93.8, APP 5UTR inh 94.6, Ba/F3 V617F tox 101.8
CNC(=O)C(C#N)(Cc1cc(C(C)=O)ccc1OC)Cc1cc(C(C)=O)ccc1OC	none (no result: BaF3 parental, APP 5UTR inh, Ba/F3 V617F tox)
CC(CCc1ccccc1)NC(=O)C1CCN(S(=O)(=O)N2CCOCC2)CC1 (stereo not given)	BaF3 parental 91
Cc1ccc(NC(=O)C(C)N2C(=O)c3ccccc3C2=O)cc1C (stereo not given)	none (no result: BaF3 parental, APP 5UTR inh, Ba/F3 V617F tox)
O=C(O)c1ccccc1NC(=O)C1CCCO1 (stereo not given)	none
Clc1ccc(Nc2ncnc3ccc(Br)cc23)cc1	IEC-6 cytotox 26
COC(=O)c1cn(C(=O)c2ccc(C)cc2)c2ccccc12	none
Cc1ccc(NC(=O)CN2C(=O)S/C(=C/c3ccncc3)C2=O)cc1	none (no result: BaF3 parental, APP 5UTR inh, Ba/F3 V617F tox)
CCCN1CCc2c(sc(NC(=S)NC(=O)c3ccccc3)c2C#N)C1	none
COCCN(Cc1cc2ccc(C)cc2n2nnnc12)Cc1nnnn1C(C)(C)C	APP 5UTR inh 46
CCCNC(=O)c1cc(Cl)c(NC(=O)C2=CSCCO2)cc1OC	none (no result: BaF3 parental, APP 5UTR inh, Ba/F3 V617F tox)
Cc1ccc(S(=O)(=O)n2[nH]c(=O)cc2NC(=O)c2cccs2)cc1	BaF3 parental 35.0, Ba/F3 V617F tox 26.3
Cc1ccc(NC(=S)NNC(=S)Nc2ccc(C)cc2C)cc1	BaF3 parental 30, APP 5UTR inh 92, Ba/F3 V617F tox 82
COc1ccc(O)c(/C=N/NC(=O)c2ccc(CSc3nc(C)cc(C)n3)cc2)c1	none
CNC[C@@H](CC1CCCCC1)NC[C@H](CC(C)C)NCCc1cccc(C(F)(F)F)c1	none (no result: BaF3 parental, APP 5UTR inh, Ba/F3 V617F tox)
COc1cccc(-c2csc(N3CCN(C(=S)Nc4ccccc4)CC3)n2)c1	none
CCOC(=O)N1CCN(C(=O)CN(c2ccc(Oc3ccccc3)cc2)S(C)(=O)=O)CC1	BaF3 parental 34
Cc1ccc(CNCC(O)(c2ccccc2)c2ccc(Cl)cc2)cc1 (stereo not given)	BaF3 parental 29
Cc1cc(N2CCN(Cc3cn(C)nc3-c3cccc(Cl)c3)CC2)cc(C)n1	APP 5UTR inh 60
N#C/C(=C\c1ccc(OCc2ccc(C(=O)O)cc2)cc1)C(=O)N1CCOCC1	APP 5UTR inh 56
C/C(=N/NS(=O)(=O)c1cccc([N+](=O)[O-])c1)c1ccncc1	none (no result: BaF3 parental, APP 5UTR inh, Ba/F3 V617F tox)
CCOc1cccc(/C=N/NC(=O)c2cccnc2)c1O	KLF5 inhibitor 94.3 (no result: BaF3 parental, APP 5UTR inh, Ba/F3 V617F tox)
CCCCCn1c(Sc2ncccn2)nc2c1c(=O)[nH]c(=O)n2C	APP 5UTR inh 64.0
Cc1ccc(Nc2nc(N)nc(CN3CCCCCC3)n2)c(C)c1	none
COCc1ccc(C(=O)N2CCCC(C(=O)c3ccc(Cl)cc3C)C2)o1 (stereo not given)	none (no result: BaF3 parental, APP 5UTR inh, Ba/F3 V617F tox)
C=CCN=c1scc(-c2ccccc2)n1/N=C/c1ccccn1	BaF3 parental 57, IEC-6 cytotox 31, Ba/F3 V617F tox 53
COc1cc(/C=C(\C#N)C(=O)N2CCOCC2)ccc1OCc1ccccc1	none
CCN(c1ccccc1)S(=O)(=O)c1ccc(C(=O)N(C)CCc2ccc(OC)c(OC)c2)cc1	none (no result: BaF3 parental, APP 5UTR inh, Ba/F3 V617F tox)
COc1ccc(Nc2nc(N3CCCCC3)c3ccccc3n2)cc1	BaF3 parental 35.0
Cc1ccc(NC(=O)CN2C(=O)S/C(=C\C(=O)Nc3ccc(Cl)cc3)C2=O)cc1	BaF3 parental 73
COc1cc(/C=C(\C#N)c2[nH]nc(N)c2C#N)cc(OC)c1O	APP 5UTR inh 49
CCCCOCCCNC(=O)N[C@H](C(=O)OC)C(C)C	none
CCOCCOC(=O)c1[nH]c2c(c1C)C(=O)CC(c1cccs1)C2 (stereo not given)	KLF5 inhibitor 77, BaF3 parental 80, IEC-6 cytotox 87, APP 5UTR inh 93, Ba/F3 V617F tox 80
Oc1c(N=Nc2ccccn2)ccc2ccccc12	APP 5UTR inh 82.2
Cc1ccc(Nc2nc(N3CCOCC3)c3ccccc3n2)cc1	none
Cc1nc2scc(-c3ccccc3)c2c(=O)n1N=C1C=CC(=O)C=C1	APP 5UTR inh 80, Ba/F3 V617F tox 49
c1ccc2c(c1)ccc1ncccc12	none
CC(C)CCNC(=O)c1ccc(OC2CCN(S(=O)(=O)N(C)C)CC2)cc1	BaF3 parental 26.7
COc1ccc(/C=N/NC(=O)c2cccnc2)cc1CSc1nc2ccccc2s1	APP 5UTR inh 54
